“And” between values parts separate entries of the source, which are not always exact repeats. Equal entries are not always repeated. Screen size: about 5,500 compounds; about 2,000 (36%) were called active. Not shown: some 18% with an inconclusive outcome. Rule as the data show it: active = normalized growth mostly below about 0.91 (no sharp cut-off); inconclusive = no clear call, values can overlap the other calls; inactive = mostly above about 0.92. This is one part of the list.
Assay: chemical genetic growth profiling, strain panel (AID 1159580);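 also: tested at 20 µM; growth read once vehicle control cultures reached saturation at 30 °C; 1 = growth at the plate median or of vehicle wells; lower values mean less growth of the strain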
Details: S. cerevisiae deletion strains, growth OD

Measured: normalized growth

O=C(N[C@@H](CO)[C@H](O)c1ccc([N+](=O)[O-])cc1)C(Cl)Cl
inactive: locus YAL013W, strain DEP1, active compounds read low 1 | locus YAL021C, strain ccr4, active compounds read low 1.01 | locus YAL026C, strain drs2, active compounds read low 1.03 | locus YAL030W, strain snc1, active compounds read low 0.999 | locus YBL061C, strain skt5, active compounds read low 0.995 | locus YBR009C, strain hhf1, active compounds read low 1.03 | locus YBR021W, strain FUR4, active compounds read low 1.03 | locus YBR023C, strain chs3, active compounds read low 1.02 | locus YBR171W, strain sec66, active compounds read low 1.02 | locus YBR229C, strain ROT2, active compounds read low 1 | locus YBR231C, strain swc5, active compounds read low 1.01 | locus YBR279W, strain paf1, active compounds read low 1.02 | locus YCL011C, strain gbp2, active compounds read low 1.02 | locus YCL016C, strain dcc1, active compounds read low 1.02 | locus YCL029C, strain bik1, active compounds read low 1.03 | locus YCL061C, strain MRC1, active compounds read low 0.998 | locus YCL069W, strain vba3, active compounds read low 1.02 | locus YCR088W, strain abp1, active compounds read low 1.02 | locus YDL005C, strain med2, active compounds read low 1 | locus YDL035C, strain GPR1, active compounds read low 0.997 | locus YDL040C, strain nat1, active compounds read low 1.01 | locus YDL074C, strain BRE1, active compounds read low 1.03 | locus YDL101C, strain DUN1, active compounds read low 1.01 | locus YDL134C, strain PPH21, active compounds read low 1 | locus YDL185W, strain tfp1, active compounds read low 1.01 | locus YDL192W, strain arf1, active compounds read low 1.01 | locus YDR001C, strain nth1, active compounds read low 1.02 | locus YDR069C, strain doa4, active compounds read low 1.02 | locus YDR101C, strain arx1, active compounds read low 1.01 | locus YDR137W, strain rgp1, active compounds read low 1.03 | locus YDR150W, strain NUM1, active compounds read low 0.997 | locus YDR159W, strain sac3, active compounds read low 0.982 | locus YDR162C, strain NBP2, active compounds read low 1 | locus YDR195W, strain ref2 1.09 | locus YDR297W, strain sur2, active compounds read low 1.02 | locus YDR318W, strain mcm21, active compounds read low 1.01 | locus YDR334W, strain swr1, active compounds read low 1 | locus YDR335W, strain msn5, active compounds read low 1.01 | locus YDR388W, active compounds read low 1.01 | locus YDR392W, strain spt3, active compounds read low 0.981 | locus YDR502C, strain sam2, active compounds read low 1.01 | locus YEL003W, strain gim4, active compounds read low 1.01 | locus YEL037C, strain rad23, active compounds read low 1.01 | locus YEL061C, strain CIN8 (second series), active compounds read low 1.02 | locus YEL061C, strain CIN8, active compounds read low 0.996 | locus YER015W, strain faa2, active compounds read low 1.02 | locus YER016W, strain bim1, active compounds read low 1.01 | locus YER110C, active compounds read low 1.01 | locus YER111C, strain swi4, active compounds read low 1.02 | locus YER155C, strain BEM2 (second series), active compounds read low 0.993 | locus YER155C, strain BEM2, active compounds read low 1 | locus YER167W, strain BCK2, active compounds read low 0.987 | locus YFR010W, strain ubp6, active compounds read low 1.02 | locus YGL078C, strain dbp3, active compounds read low 1 | locus YGL086W, strain mad1, active compounds read low 0.994 | locus YGL167C, strain pmr1, active compounds read low 1.01 | locus YGL173C, strain kem1, active compounds read low 1.03 | locus YGL227W, strain vid30, active compounds read low 1.04 | locus YGL240W, strain doc1, active compounds read low 0.983 | locus YGL248W, strain PDE1, active compounds read low 0.998 | locus YGL253W, strain hxk2, active compounds read low 1.03 | locus YGR078C, strain PAC10, active compounds read low 1.02 | locus YGR135W, strain pre9, active compounds read low 1.01 | locus YGR229C, strain SMI1, active compounds read low 0.994 | locus YGR252W, strain gcn5, active compounds read low 0.947 | locus YHR013C, strain ard1, active compounds read low 1.01 | locus YHR027C, strain rpn1, active compounds read low 1.02 | locus YHR030C, strain SLT2, active compounds read low 0.998 and 0.975 | locus YHR079C, strain IRE1 (second series), active compounds read low 1.02 | locus YHR079C, strain IRE1, active compounds read low 1 | locus YHR094C, strain hxt1, active compounds read low 1.01 | locus YHR129C, strain ARP1, active compounds read low 1.01 | locus YHR142W, strain chs7, active compounds read low 1.05 | locus YHR200W, strain rpn10, active compounds read low 1.01 | locus YIL066C, strain RNR3, active compounds read low 1.01 | locus YIL073C, strain SPO22, active compounds read low 0.964 | locus YIL125W, strain kgd1, active compounds read low 0.998 | locus YIR030C, strain dcg1, active compounds read low 1.01 | locus YJL092W, strain hpr5, active compounds read low 1.02 | locus YJL095W, strain BCK1 (second series), active compounds read low 1.02 | locus YJL095W, strain BCK1, active compounds read low 1.04 and 0.945 | locus YJL115W, strain asf1, active compounds read low 1.01 | locus YJL129C, strain trk1, active compounds read low 1.01 | locus YJL134W, strain LCB3, active compounds read low 1 | locus YJL154C, strain vps35, active compounds read low 1.03 | locus YJL164C, strain tpk1, active compounds read low 1.03 | locus YJL166W, strain qcr8, active compounds read low 1.02 | locus YJL168C, strain set2, active compounds read low 1.01 | locus YJL187C, strain SWE1 (second series), active compounds read low 1.02 | locus YJR043C, strain POL32, active compounds read low 1.03 | locus YJR066W, strain TOR1, active compounds read low 0.962

Reference: PubChem BioAssay AID1159580 (chemical genetic matrix, 2015)
